Screening results from PubChem.
Sampled rows, rich in hits. Any-hit rate of the full collection: about 19%.
HT1080 IDH1KD tx = HT-1080 IDH1 knockdown cell toxicity (counter line). HT-1080 IDH1 knockdown viability, ATP luminescence, 48 h. Potency, µM (highest dose often 46.1 µM), without a hit: top-dose activity, negative = toxicity, actives largely listed as cytotoxic. 360,000 tested, 2% active;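 further: 0% = DMSO wells and -100% = cell-free medium wells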
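HT-1080-IDH1KD cells (IDH1 knocked down), 750/well in RPMI with 5% FBS, treated with compound 48 h at 37 degrees C. Viability by CellTiter-Glo luminescence, normalised to DMSO and no-cell wells; concentration-response curves classed.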
KB-V1 cytotox = KB-V1 MDR subline cytotoxicity | KB-V1 MDR cells viability, CellTiter-Glo, 72 h | Potency, µM (highest dose often 46.1 µM), actives largely listed as cytotoxic | 400,000 tested, 3.4% active; further: nearly all actives have a fitted effect of over 60% in size
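Cytotoxicity via CellTiter-Glo luminescence after 72 h compound exposure at 37 degrees C. Cells: drug-selected KB-V1 line, DMEM phenol-red free plus 10% FBS. Compounds tested at multiple concentrations; normalized data fitted to concentration-effect curves.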
DT40 TDP1 no CPT = qHTS for Inhibitors of human tyrosyl-DNA phosphodiesterase 1 (TDP1): qHTS in cells in absence of CPT. 420,000 tested, 15% active. DT40 Tdp1-/- hTDP1 cells, no CPT, ATP luminescence, 48 h. Potency, µM (top dose mostly 46.2 µM), for inactives: at the top dose activity change, negative = growth inhibition, actives largely listed as inhibitors. AID 686978, 2013; further: nearly all actives have a fitted effect of over 55% in size
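Chicken DT40 Tdp1-/- cells stably complemented with human TDP1 were seeded at 400 cells/well with DMSO in place of 20 nM camptothecin. After compound pinning, cells grew at least 48 hr at 37 °C; viability read by CellTiter-Glo luminescence.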
TDP1 cell CPT = DT40-hTDP1 cell growth loss with CPT | chicken DT40 Tdp1-/-;hTDP1 cells + 20 nM CPT, ATP luminescence, 48 h | Potency, µM (highest dose often 46.2 µM), for inactives: top-dose activity change, negative = growth inhibition, most hits filed as inhibitors | 420,000 tested, 12% active | AID 686979; further: nearly all actives have a fitted effect of over 55% in size
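Cell growth measured by CellTiter-Glo luminescence after a minimum 48 h, 37 C compound exposure with 20 nM CPT in Tdp1-knockout DT40 cells stably expressing hTDP1, seeded 400/well; qHTS titration format.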
HT1080NT lethal = kills 2HG-producing HT-1080-NT fibrosarcoma cells; Potency, µM (top dose mostly 46.1 µM), for inactives: at the top dose activity, negative = less viability, usual class: cytotoxic; AID 686970; 360,000 tested, 1.6% active; HT-1080-NT fibrosarcoma viability, CellTiter-Glo ATP luminescence, 48 h;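 further: NT is the 2HG producing partner of a matched IDH1 knockdown line; 0% = DMSO-treated cells and -100% = media-only wells without cells; nearly all actives have a fitted effect of over 55% in size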
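Toxicity toward the 2HG-producing NT line was scored as %Activity, normalised to DMSO and no-cell wells, from CellTiter-Glo luminescence after 48 hours' treatment.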
KB-3-1 tox = kills parental KB-3-1 adenocarcinoma cells | 400,000 tested, 1.4% active | KB-3-1 viability, CellTiter-Glo ATP luminescence, 72 h | Potency, µM (titrated, usually from 46.1 µM), actives largely listed as cytotoxic; further: nearly all actives have a fitted effect of over 60% in size
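Here the drug-naive KB-3-1 line serves as comparator for MDR sub-line selectivity; cells received compound titrations, 72 h at 37 °C, then CellTiter-Glo readout.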
Active calls of the source: *; i = inactive; ? = inconclusive; / = no result given; ! = repeats disagree. The call rests on the fitted dose curve; in most records, active means well fitted curve in the direction sought with a large enough effect; inconclusive means small, poorly fitted or top-dose-only effect, or another doubt; inactive means no such curve, though single readings can be large; an effect the other way counts as inactive or inconclusive. Unless noted, on the % scale 0 is the no-effect control and ±100 the full control effect; potency means the concentration at half of the fitted maximal effect.

SMILES	HT1080 IDH1KD tx	KB-V1 cytotox	DT40 TDP1 no CPT	TDP1 cell CPT	HT1080NT lethal	KB-3-1 tox
N#Cc1ncc(N=Cc2ccc(N(CCCl)CCCl)cc2)s1	10µM*	i	12µM*	10µM*	?	?
Nc1ccccc1C(=O)OCCc1ccccc1	2%	i	?	?	?	i
O=C(c1ccccc1F)c1cn(Cc2ccccc2)c2ccccc12	?	?	?	?	3%	i
CCOP(=O)(OCC)c1ccc(OP(=O)(c2cccc([N+](=O)[O-])c2)c2cccc([N+](=O)[O-])c2)cc1	11%	i	-9%	1%	11%	i
CCc1cccc(NC(=O)c2ccc(NC(=O)N3CCSc4ncccc43)cc2)c1	/	i	16µM*	21µM*	/	?
CCCCn1c(=O)c(C(=O)Nc2cccc(C)c2)c(O)c2ccccc21	10%	?	4.6µM*	5.8µM*	13%	?
CC1=C(O)C(=O)C=C2C1=CC=C1[C@]2(C)CC[C@@]2(C)C3C[C@](C)(C(=O)O)CC[C@@]3(C)CC[C@@]12C (stereo not given in full)	/	/	0.82µM*	1µM*	/	/
COc1ccccc1OCCCn1cc(C(=O)C2CC2)c2ccccc21	-21%	?	?	?	-19%	?
O=c1[nH]c(=O)n(Cc2ccccc2)c(O)c1/C=N/NCCO	3%	i	10%	8%	4%	i
CCCCc1ccc(NC(=O)c2cccn(Cc3ccc(Cl)cc3)c2=O)cc1	/	i	-22%	-22%	/	?
COc1cccc(C(=O)NCc2nc(-c3cccc(NC(=O)c4ccoc4C)c3)oc2C)c1OC	/	/	6.5µM*	?	/	/
CN1C(=O)COc2c(C(=O)N[C@@H]3CN4CCC3CC4)cc(Cl)cc21	/	/	-12%	6%	/	/
CC1=C(C)CC2(C(=O)NC(=O)NC2=O)C(C)C1 (stereo not given)	27%	i	0%	-7%	11%	i
CNC(C(=O)c1ccccc1)C(OC)c1cccc([N+](=O)[O-])c1 (stereo not given)	3%	i	-21%	-4%	0%	i
Cc1ccc(S(=O)(=O)N2CCC(=O)N(CCOC(=O)Nc3cccc(Cl)c3)CC2)cc1	-2%	i	21µM*	12µM*	-1%	i
CCCCn1c(NC(=O)c2ccco2)c(C(=O)OCC)c2nc3ccccc3nc21	-26%	i	4.6µM*	9.2µM*	?	i
CC(CC(C#N)(c1ccccc1)c1ccccc1)N(C)C (stereo not given)	-15%	?	?	?	?	i
C=CCCC1(C(C)C)C(=O)NC(=S)NC1=O	1%	i	-9%	-1%	-1%	i
COC(=O)c1ccc(CC(C(=O)c2ccccc2)N(C)C)cc1 (stereo not given)	1%	i	?	?	2%	i
C(=N\NC1=NCCCCC1)/c1c[nH]c2ccccc12	-3%	i	?	?	19%	i
CCCn1ncc(CN2CCCC(C(=O)c3cccc(OC)c3)C2)c1C (stereo not given)	-5%	i	-21%	?	-8%	i
COP(=O)(OC)C(NC(=O)/C=C/c1ccccc1)C(Cl)(Cl)Cl (stereo not given)	-4%	i	-24%	0%	26%	i
O=C(Nc1ccc(Br)cc1)c1cccc(S(=O)(=O)N2CCc3ccccc32)c1	/	i	16µM*	23µM*	/	?
Cc1ccnc(NC(=O)CCCc2ccc(N(CCCl)CCCl)cc2)n1	-2%	i	0.58µM*	0.23µM*	6%	?
COc1ccc(-c2nn(CCC#N)cc2C(=O)Nc2ccccc2Br)cc1[N+](=O)[O-]	-18%	i	?	-30%	?	i
SMILES	HT1080 IDH1KD tx	KB-V1 cytotox	DT40 TDP1 no CPT	TDP1 cell CPT	HT1080NT lethal	KB-3-1 tox
CCOP(=O)(OCC)c1nc(-c2cccc3ccccc23)oc1N1CCCCC1	?	?	?	21µM*	?	?
Nc1nc(N)nc(NC2CC2)n1	/	/	-8%	17%	/	/
CC[C@@H](C(=O)O)[C@@H]1O[C@@H]([C@@H](C)[C@H](O)[C@H](C)C(=O)[C@H](CC)[C@H]2O[C@]3(C=C[C@@H](O)[C@]4(CC[C@@](C)([C@H]5CC[C@](O)(CC)[C@H](C)O5)O4)O3)[C@H](C)C[C@@H]2C)[C@@H](C)C[C@@H]1C	/	/	0.27µM*	0.47µM*	/	/
CC[n+]1c(/C=C/C=C/c2ccc(N(C)C)cc2)sc2ccccc21	7.3µM*	?	0.052µM*	0.0092µM*	5.8µM*	1.5µM*
COc1c2c(cc3c1OCO3)CCN(C)C2	-7%	i	?	-5%	?	i
Cc1[nH]c2ccc(OC(F)(F)F)cc2c1CCNCc1ccc(Cl)cc1	15µM*	?	15µM*	26µM*	?	?
COc1ccc(N2C(=O)/C(=C/c3cccs3)C(=O)NC2=S)cc1	-1%	?	3.7µM*	5.2µM*	10%	i
CN(C)c1ccc(/C=C/C=C/c2sc3ccccc3[n+]2C)cc1	?	i	0.13µM*	0.92µM*	21µM*	10µM*
CC1(C)C(O)CC(=O)[C@]2(C)C1CC(=O)[C@]1(C)C2CC[C@@]2(C)C(c3ccoc3)OC(=O)C3O[C@@]321 (stereo not given in full)	/	/	-17%	-20%	/	/
CC(=NCCC1=CCCCC1)c1c(O)n(-c2ccccc2)c(=O)[nH]c1=O	-6%	?	?	-6%	-10%	i
CN(C)c1ncc(C2=C(Cl)C(=O)C(N3CCCC3)=C(Cl)C2=O)s1	8.9µM*	i	1.2µM*	0.92µM*	?	i
CCOc1cc(CNCCc2ccccc2F)ccc1OC	0%	i	?	?	-2%	i
COP(=O)(OC)c1nc(-c2ccc([N+](=O)[O-])cc2)oc1N1CCCCC1	0%	i	21µM*	?	-3%	i
Cc1ccccc1NC(=NCCCN1CC1)Nc1ccccc1C	?	i	5.2µM*	2.1µM*	-13%	?
COc1ccc(S(=O)(=O)N2c3ccc(F)cc3CCC2C)cc1 (stereo not given)	3.7µM*	1.6µM*	0.58µM*	0.92µM*	1.8µM*	1.6µM*
CNCC/C=C\c1cccnc1	/	/	-22%	-5%	/	/
